Source: PubChem BioAssay
For some assays here: Entries with a potency or affinity are not part of this list. The source made the active and inactive calls.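 How the source made its calls, unless noted: active means thallium flux through the channel raised or lowered by more than 3 SD from vehicle-only wells, actives on both sides; inactive means the rest.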

What was measured:
[1] = modulation of C. elegans fzo-1 (AID 1259413; call rule not given here;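 further: fzo-1 mutant C. elegans worms in liquid wells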); conditions: C. elegans fzo-1 modulator screen, mean read-out; stronger effect = higher value
F380Y = assay: BK channel mutant inhibitors and activators – cell-based, U2OS BacMam, thallium flux, beta subunits, selectivity assay, profiling panel (AID 1259406); conditions: U2OS BacMam BK variants, at 30 µM;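 further: initial slope of Thallos dye fluorescence rise after thallium is added; log ratio against the mean of 0.3% DMSO vehicle wells on the same plate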
F380Y/beta1 = assay: as above; conditions: U2OS BacMam BK variants, at 30 µM
F380Y/beta2Delta = assay: as above; conditions: U2OS BacMam BK variants, at 30 µM
R275C = assay: as above; conditions: U2OS BacMam BK variants, at 30 µM
R275C/beta1 = assay: as above; conditions: U2OS BacMam BK variants, at 30 µM
R275C/beta2Delta = assay: as above; conditions: U2OS BacMam BK variants, at 30 µM
R275C/Slo1WT/beta2 = assay: as above; conditions: U2OS BacMam BK variants, at 30 µM
[2] = compounds altering circadian rhythm period length – cell-based, LOPAC library, luminescence reporter (AID 2774; call rule not given here;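 further: values are relative to mean of DMSO wells on each plate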); conditions: circadian reporter cells, at 7 µM, actives lie on both sides
[3] = compounds altering Cy5-DNA-NS3h complex signal – biochemical, LOPAC1280, artefact control for HCV NS3 helicase inhibitor project (AID 687037; call rule not given here); conditions: Cy5-DNA-NS3h complex fluorescence interference counterscreen
[4] = test system: Aerobactin synthetase IucA (Klebsiella pneumoniae, hypervirulent); assay: biochemical IucA inhibition screen of LOPAC library by absorbance (AID 1346212; call rule not given here;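 further: 100% = no compound wells and 0% = no enzyme wells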); conditions: IucA enzyme assay, absorbance (OD) readout; stronger effect = lower value;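 tested at 8 µM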
[5] = blockers of cellular phospholipid synthesis – cell-based, LOPAC library, screen 4, primary screen (AID 1347384; call rule not given here); conditions: animal cells, phospholipid biosynthesis inhibition screen; at 10 µM
[6] = compounds altering viability of human ES cells (AID 493140; call rule not given here;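 further: cells exposed to compounds for four days before counting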); conditions: human embryonic stem cell survival screen; stronger effect = higher value
[7] = test system: Hepatitis C virus NS3 helicase; assay: blockers of NS3h binding to ssDNA – biochemical, fluorescence polarization, LOPAC1280 library, primary screen (AID 687035; in the data active means inhibition above about 37%); conditions: Purified HCV NS3 helicase, Cy5-dT15 ssDNA binding fluorescence polarization; stronger effect = higher value; concentration not given here
[8] = blockers of polyQ-driven CASP3 activation – cell-based (AID 1583); conditions: polyglutamine-induced caspase-3 activation, cell assay; stronger effect = higher value;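 tested at 10 µM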
[9] = restoration of touch response, mutant HTT neurons – whole organism, C. elegans mechanosensory neurons, N-terminal huntingtin (AID 1599); conditions: C. elegans polyQ-huntingtin mechanosensory neurons, stronger effect = higher value
[10] = glutamate transport activators, MN-1 cells, MN-1 cell line (AID 1612); conditions: MN-1 motor neuron cells, stronger effect = higher value;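 further: tested at 1 µM final; 0% = mean of DMSO vehicle wells on each plate; positive means more glutamate uptake than control and negative means less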
[11] = GFP-Q80 aggregate reduction, neuronal-like cells, cell-based, NGF-treated PC12, GFPQ80 (AID 1614); conditions: PC12 NGF-treated GFP-polyQ80 inclusion reduction;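 further: lower means fewer inclusions and 0 means no inclusions at all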
[12] = 75Q-TubH aggregate inhibition, S. cerevisiae, yeast (AID 1616); conditions: S. cerevisiae 75Q-TubH polyglutamine aggregation suppression; stronger effect = higher value

C[N+]1(CCC(C(N)=O)(c2ccccc2)c2ccccc2)CCCCC1
inactive: mean signal [1] 231 | log fold change Tl+ flux (F380Y) 0.00354 | log fold change Tl+ flux (F380Y/beta1) -0.0163 | log fold change Tl+ flux (F380Y/beta2Delta) 0.00809 | log fold change Tl+ flux (R275C) -0.0159 | log fold change Tl+ flux (R275C/beta1) -0.0271 | log fold change Tl+ flux (R275C/beta2Delta) -0.0181 | log fold change Tl+ flux (R275C/Slo1WT/beta2) 0.0123

CC[C@@H](CO)NC(=O)[C@@H]1C=C2c3cccc4c3c(cn4C)C[C@H]2N(C)C1
inactive: period change [2] 0.11 h | fluorescence ratio (interference) [3] 1 | remaining activity [4] 112% | outcome [5]

CC(C)c1cccc(C(C)C)c1O
inactive: period change [2] 0.005 h | survival [6] 5.17 | inhibition [7] -1% | fluorescence ratio (interference) [3] 1 | mean signal [1] 226 | remaining activity [4] 108% | outcome [5] | log fold change Tl+ flux (F380Y) -0.0182 | log fold change Tl+ flux (F380Y/beta1) -0.0717 | log fold change Tl+ flux (F380Y/beta2Delta) -0.0275 | log fold change Tl+ flux (R275C) -0.0316 | log fold change Tl+ flux (R275C/beta1) -0.0537 | log fold change Tl+ flux (R275C/beta2Delta) -0.0157 | log fold change Tl+ flux (R275C/Slo1WT/beta2) -0.0465

NC(=O)OCCCc1ccccc1
inactive: mean signal [1] 256 | log fold change Tl+ flux (F380Y) 0.0271 | log fold change Tl+ flux (F380Y/beta1) 0.00909 | log fold change Tl+ flux (F380Y/beta2Delta) 0.0735 | log fold change Tl+ flux (R275C) -0.0501 | log fold change Tl+ flux (R275C/beta1) 0.00561 | log fold change Tl+ flux (R275C/beta2Delta) 0.00928 | log fold change Tl+ flux (R275C/Slo1WT/beta2) 0.0397

Oc1cc(Cl)ccc1Oc1ccc(Cl)cc1Cl
active: log fold change Tl+ flux (F380Y) -0.452 | log fold change Tl+ flux (F380Y/beta1) -0.302 | log fold change Tl+ flux (F380Y/beta2Delta) -0.343 | log fold change Tl+ flux (R275C) -0.105 | log fold change Tl+ flux (R275C/beta1) -0.254 | log fold change Tl+ flux (R275C/beta2Delta) -0.148 | log fold change Tl+ flux (R275C/Slo1WT/beta2) -0.125
inactive: mean signal [1] 192

CCCC(C)C1(CC)C(=O)N=C(S)NC1=O (stereo not drawn)
2: inclusion score [11]
15.2%: inhibition [8]
15.5%: glutamate uptake change [10]
-8.64: rescue above control [9]
0.929: aggregation suppression score [12]

c1ccc2c(c1)OCC(C1=NCCN1)O2 (stereo not drawn)
inactive: period change [2] 0.1 h | survival [6] 1.58 | inhibition [7] -7% | fluorescence ratio (interference) [3] 0.9 | remaining activity [4] 109% | outcome [5]

CCC(COC(=O)c1cc(OC)c(OC)c(OC)c1)(c1ccccc1)N(C)C (stereo not drawn)
active: log fold change Tl+ flux (F380Y) -0.284 | log fold change Tl+ flux (F380Y/beta1) -0.135 | log fold change Tl+ flux (F380Y/beta2Delta) -0.21 | log fold change Tl+ flux (R275C) -0.249 | log fold change Tl+ flux (R275C/beta1) -0.324 | log fold change Tl+ flux (R275C/beta2Delta) -0.495 | log fold change Tl+ flux (R275C/Slo1WT/beta2) -0.104
inactive: mean signal [1] 257

NC1=NC(=O)C(c2ccccc2)O1 (stereo not drawn)
inactive: mean signal [1] 245 | log fold change Tl+ flux (F380Y) -0.012 | log fold change Tl+ flux (F380Y/beta1) -0.0441 | log fold change Tl+ flux (F380Y/beta2Delta) -0.0196 | log fold change Tl+ flux (R275C) 0.00173 | log fold change Tl+ flux (R275C/beta1) 0.00542 | log fold change Tl+ flux (R275C/beta2Delta) -0.00885
active: log fold change Tl+ flux (R275C/Slo1WT/beta2) 0.0857

COc1cccc([C@@]2(O)CCCC[C@@H]2CN(C)C)c1
inactive: mean signal [1] 274 | log fold change Tl+ flux (F380Y) -0.0178 | log fold change Tl+ flux (F380Y/beta1) -0.0211 | log fold change Tl+ flux (F380Y/beta2Delta) -0.0331 | log fold change Tl+ flux (R275C) -0.0685 | log fold change Tl+ flux (R275C/beta1) -0.0302 | log fold change Tl+ flux (R275C/beta2Delta) 0.00141 | log fold change Tl+ flux (R275C/Slo1WT/beta2) 0.0567

c1ccc(C2CC2)c(OCC2=NCCN2)c1
inactive: period change [2] -0.34 h | inhibition [7] -4% | fluorescence ratio (interference) [3] 1 | remaining activity [4] 98% | outcome [5]

C[N+]1(C)[C@@H]2CC[C@H]1CC(OC(=O)C(CO)c1ccccc1)C2 (stereo partly drawn)
inactive: remaining activity [4] 93.2%
